PubChem BioAssay (Tox21)
Inconclusive results are not listed. Active and inactive are the calls of the source. Unless noted, calls follow the shape of the dose curve; as a rule, active = well fitted curve in the direction sought with a large enough effect in the repeat runs; inconclusive = weak or mixed curves; inactive = no such curve, though single readings can be large; an effect the other way counts as inactive or inconclusive.

Tests used:
[1] = qHTS assay to identify small molecule antagonists of the estrogen receptor beta (ER-beta) signaling pathway - cell viability counter screen (AID 1259382);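 also: HEK293T cells carrying ER-beta-UAS-bla reporter stimulated with estradiol; series mostly up to about 92 µM; nearly all actives have a fitted effect of over 55% in size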
Summary of the method: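 Following a 6 hr plating period, HEK293T cells carrying a UAS-driven beta-lactamase reporter under ER-beta control received compounds and 1nM E2 (final). After 16 hr at 37C and 2 hr substrate loading, CellTiter-Glo luminescence indicated viability.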

[2] = qHTS assay to identify small molecule agonists or antagonists of the thyroid stimulating hormone receptor (TSHR) signaling pathway - wild type cell line counter screen (AID 1259384; calls by dose curve)
Summary of the method: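 Counter screen in untransfected Hek293: compounds (15-point titration, triplicate) plus phosphodiesterase inhibitor Ro20-1724 added after 18 h plating; 30 min RT. Intracellular cAMP via competitive d2/cryptate immunoassay, 1 h incubation.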

[3] = target: Thyrotropin receptor (Homo sapiens) (UniProt P16473); assay: qHTS assay to identify small molecule antagonists of the thyroid stimulating hormone receptor (TSHR) signaling pathway (AID 1259385; calls by dose curve; also: nearly all actives have a fitted effect of over 20% in size)
Summary of the method: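 Antagonist mode: compound-treated TSHR-expressing HEK293 cells were stimulated with 1.5 ng/mL TSH (final) in presence of Ro20-1724 for 30 min at RT. HTRF cAMP detection after 1 h; each compound tested at 15 concentrations, triplicate.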

[4] = qHTS assay to identify small molecule agonists of the estrogen receptor alpha (ER-alpha) signaling pathway in the presence of an antagonist - cell viability counter screen (AID 1259386);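 also: series mostly up to about 92 µM; cells exposed to compounds for 22 h at 37 °C before the viability read; nearly all actives have a fitted effect of over 30% in size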
Summary of the method: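 Cells are starved of estrogens for 5 days in charcoal-stripped serum, seeded for 24hr and co-treated with ICI-182,780 (10.0nM final) and test compounds. After 22hr at 37C, viability is read as CellTiter-Fluor fluorescence.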

[5] = target: Progesterone receptor (Homo sapiens) (UniProt P06401); assay: qHTS assay to identify small molecule agonists of the progesterone receptor (PR) signaling pathway (AID 1346784; calls by dose curve; also: nearly all actives have a fitted effect of over 30% in size)
Summary of the method: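 PR-UAS-bla HEK 293T cells carrying a UAS-driven beta-lactamase reporter were seeded in medium with 2% charcoal-stripped FBS, preincubated 6 hr at 37C, then exposed to compounds in DMSO for 16 hr; agonism was read by LiveBLAzer B/G FRET fluorescence.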

[6] = target: Progesterone receptor (Homo sapiens) (UniProt P06401); assay: qHTS assay to identify small molecule antagonists of the progesterone receptor (PR) signaling pathway (AID 1346795; active = well fitted inhibition curve with a large enough effect in the signal ratio in the repeat runs, not every such curve was filed as active; the % refers to the signal ratio)
Summary of the method: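 PR-UAS-bla HEK293T cells carrying a UAS-driven beta-lactamase reporter were plated in medium with 2% charcoal-stripped FBS and rested 6 hr at 37C. Compounds were added with 1 nM R5020 (final) for 16 hr, then FRET substrate loaded 2 hr at room temperature.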

[7] = qHTS assay to identify small molecule antagonists of the progesterone receptor (PR) signaling pathway - cell viability counter screen (AID 1346798); also: series mostly up to about 92 µM; nearly all actives have a fitted effect of over 50% in size
Summary of the method: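 PR-UAS-bla HEK293T cells in medium with 2% charcoal-stripped FBS were treated with compounds plus R5020 for 16 hr at 37C. Cell viability was then read by CellTiter-Glo luminescence after 30 min at room temperature in the same wells.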

[8] = qHTS assay to identify small molecule agonists of the progesterone receptor (PR) signaling pathway - cell viability counter screen (AID 1346799; calls by dose curve; also: nearly all actives have a fitted effect of over 45% in size)
Summary of the method: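 PR-UAS-bla HEK293T cells, 3,000 per well in medium with 2% charcoal-stripped FBS, were preincubated 6 hr at 37C, then exposed to compounds for 16 hr; viability was read as CellTiter-Glo luminescence after 30 min at room temperature.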

[9] = qHTS assay to identify small molecule antagonists of the TGF-beta/Smad signaling pathway - cell viability counter screen (AID 1346824); also: nearly all actives have a fitted effect of over 50% in size
Summary of the method: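 Cytotoxicity counter-screen run in the same wells as the beta-lactamase Smad reporter read: CellTiter-Glo luminescence after 30 min at room temperature. HEK 293T SBE-bla cells had 5 hr compound exposure at 37 C with TGF-beta1 (0.25 ng/mL stock).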

[10] = qHTS assay to identify small molecule agonists of the TGF-beta/Smad signaling pathway - cell viability counter screen (AID 1346829); also: top concentration of the series differs between compounds; nearly all actives have a fitted effect of over 45% in size
Summary of the method: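 Luminescence from CellTiter-Glo, read after a 30 min room-temperature incubation, gives cell viability of SBE-bla HEK 293T cells treated 5 hr with compounds at 37 C.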

[11] = qHTS assay to identify small molecule agonists of the TGF-beta/Smad signaling pathway (AID 1346859; active = well fitted activation curve with a large enough effect in the signal ratio in the repeat runs, not every such curve was filed as active; the % refers to the signal ratio; also: series mostly up to about 77 µM)
Summary of the method: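 HEK 293T cells stably carrying a beta-lactamase reporter driven by the Smad binding element were seeded overnight, exposed to DMSO-dissolved compounds for 5 hr at 37 C, 5% CO2, then loaded with FRET substrate for 2 hr at room temperature.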

[12] = target: Thyrotropin-releasing hormone receptor (Homo sapiens) (UniProt P34981); assay: qHTS assay to identify small molecule antagonists of the thyrotropin-releasing hormone receptor (TRHR) signaling pathway (AID 1346877; active = well fitted inhibition curve with a large enough effect in the repeat runs, not every such curve was filed as active; also: series mostly up to about 51 µM)
Summary of the method: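 Cells (TRHR-HEK293) are plated and kept 18 h at 37 °C/5% CO2. A calcium-sensitive dye is added for 2 h, compound follows for 5 min at room temperature, and TRH is then given at 1 nM final.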

[13] = target: Thyrotropin-releasing hormone receptor (Homo sapiens) (UniProt P34981); assay: qHTS assay to identify small molecule agonists of the thyrotropin-releasing hormone receptor (TRHR) signaling pathway (AID 1346891; calls by dose curve; also: series mostly up to about 58 µM)
Summary of the method: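 TRHR-expressing HEK293 cells were plated 18 h at 37 °C/5% CO2, loaded with calcium dye 2 h at 37 °C, then given compound in DMSO; fluorescence was read kinetically for 3 min at 1 s intervals.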

[14] = Human pregnane X receptor (PXR) small molecule agonists, qHTS cell viability counter screen (AID 1346977); also: nearly all actives have a fitted effect of over 50% in size
Summary of the method: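 PXR-Luc HepG2 cells in medium with 5% charcoal-stripped FBS were pre-incubated 5hr, then exposed to compounds for 24hr at 37C. Viability was read in the same wells by CellTiter-Fluor fluorescence, reagent added after 23hr with a 1hr incubation.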

[15] = Caspase-3/7 induction in HepG2 cells by small molecules, qHTS assay (AID 1346978); also: nearly all actives have a fitted effect of over 15% in size
Summary of the method: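 Caspase-3/7 induction was measured by Caspase-Glo 3/7 luminescence (30 min, room temperature) after a 17 hr compound exposure of wild-type HepG2 cells seeded at 2,000 per well and pre-incubated 5 hr.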

[16] = Caspase-3/7 induction in CHO-K1 cells by small molecules, qHTS assay (AID 1346980); also: nearly all actives have a fitted effect of over 15% in size
Summary of the method: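 Luminescent Caspase-Glo 3/7 read (30min, room temperature) quantified apoptosis induction. Cells were wild-type CHO-K1, treated with compound for 17hr at 37 C and 5% CO2.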

[17] = Caspase-3/7 induction in HepG2 cells by small molecules, qHTS cell viability counter screen (AID 1346981); also: series mostly up to about 92 µM; nearly all actives have a fitted effect of over 30% in size
Summary of the method: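 Steps: seed 2,000 HepG2 cells per well; incubate 5 hr at 37 C; pin-add compounds in DMSO; incubate 16 hr; add CellTiter-Fluor; after 1 hr at 37 C and 5% CO2, read fluorescence.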

[18] = target: Estrogen receptor (Homo sapiens) (UniProt P03372); assay: qHTS assay to identify small molecule agonists of the estrogen receptor alpha (ER-alpha) signaling pathway in the presence of an antagonist (AID 1259383; calls by dose curve; also: top concentration of the series differs between compounds; nearly all actives have a fitted effect of over 15% in size)
Summary of the method: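 Cells are hormone-deprived for 5 days (charcoal-stripped FBS, no phenol red), plated for 24hr, spiked with 10.0nM ICI-182,780, then dosed at 15 concentrations. After 22hr at 37C, ONE-Glo luminescence reports ERE-luciferase activity.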

[19] = Caspase-3/7 induction in CHO-K1 cells by small molecules, qHTS cell viability counter screen (AID 1346979); also: nearly all actives have a fitted effect of over 35% in size
Summary of the method: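 Wild-type CHO-K1 cells were seeded at 1,500 per well, rested 5hr at 37 C, then exposed to compounds in DMSO. After 16hr, CellTiter-Fluor reagent was added and fluorescence read 1hr later as the viability measure.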

Measured: Potency

Chain of Progesterone receptor (Homo sapiens) (P06401 whole entry, looked up): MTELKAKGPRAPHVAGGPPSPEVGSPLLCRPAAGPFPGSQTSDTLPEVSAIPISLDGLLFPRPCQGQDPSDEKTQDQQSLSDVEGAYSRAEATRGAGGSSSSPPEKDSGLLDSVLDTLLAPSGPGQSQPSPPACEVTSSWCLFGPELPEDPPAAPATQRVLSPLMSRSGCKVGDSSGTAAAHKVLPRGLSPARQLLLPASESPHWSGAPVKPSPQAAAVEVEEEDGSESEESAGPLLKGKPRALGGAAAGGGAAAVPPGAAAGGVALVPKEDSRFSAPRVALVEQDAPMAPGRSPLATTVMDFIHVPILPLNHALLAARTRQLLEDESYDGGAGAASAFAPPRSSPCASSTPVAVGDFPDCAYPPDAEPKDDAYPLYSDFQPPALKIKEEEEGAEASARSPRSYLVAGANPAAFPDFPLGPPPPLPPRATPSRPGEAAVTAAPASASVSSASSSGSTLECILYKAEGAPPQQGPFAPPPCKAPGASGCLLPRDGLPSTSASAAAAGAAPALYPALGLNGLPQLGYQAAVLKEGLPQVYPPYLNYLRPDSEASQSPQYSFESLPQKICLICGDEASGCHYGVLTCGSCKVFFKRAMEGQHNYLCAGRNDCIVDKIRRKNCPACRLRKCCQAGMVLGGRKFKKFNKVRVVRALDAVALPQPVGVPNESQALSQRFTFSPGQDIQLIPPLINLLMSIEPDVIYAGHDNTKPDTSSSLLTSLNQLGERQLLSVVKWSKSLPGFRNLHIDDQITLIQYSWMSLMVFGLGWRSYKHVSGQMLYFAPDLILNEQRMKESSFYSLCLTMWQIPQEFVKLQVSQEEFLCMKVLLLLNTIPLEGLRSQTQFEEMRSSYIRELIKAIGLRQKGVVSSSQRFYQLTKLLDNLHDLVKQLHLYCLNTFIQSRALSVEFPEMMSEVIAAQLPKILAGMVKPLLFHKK
Chain of Thyrotropin receptor (Homo sapiens) (P16473 whole entry, looked up): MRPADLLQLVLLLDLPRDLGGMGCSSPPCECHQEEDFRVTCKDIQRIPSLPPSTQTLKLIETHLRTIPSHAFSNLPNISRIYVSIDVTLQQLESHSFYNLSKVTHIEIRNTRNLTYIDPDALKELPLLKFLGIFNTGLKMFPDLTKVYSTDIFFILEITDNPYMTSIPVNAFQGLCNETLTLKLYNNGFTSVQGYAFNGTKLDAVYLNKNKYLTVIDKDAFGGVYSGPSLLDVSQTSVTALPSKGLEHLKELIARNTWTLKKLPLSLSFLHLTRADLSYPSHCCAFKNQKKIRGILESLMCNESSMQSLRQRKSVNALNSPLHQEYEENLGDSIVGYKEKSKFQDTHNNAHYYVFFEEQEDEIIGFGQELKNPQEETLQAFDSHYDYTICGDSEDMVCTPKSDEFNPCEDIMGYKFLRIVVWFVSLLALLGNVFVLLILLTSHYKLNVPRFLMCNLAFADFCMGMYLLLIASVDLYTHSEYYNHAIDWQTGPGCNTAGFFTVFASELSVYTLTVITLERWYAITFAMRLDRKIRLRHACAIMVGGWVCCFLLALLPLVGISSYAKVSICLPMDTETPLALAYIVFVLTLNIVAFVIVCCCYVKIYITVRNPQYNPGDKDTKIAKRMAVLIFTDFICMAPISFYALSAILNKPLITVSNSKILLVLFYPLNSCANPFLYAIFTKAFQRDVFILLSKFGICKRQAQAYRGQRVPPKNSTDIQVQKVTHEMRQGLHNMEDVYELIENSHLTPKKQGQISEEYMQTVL
Chain of Thyrotropin-releasing hormone receptor (Homo sapiens) (P34981 whole entry, looked up): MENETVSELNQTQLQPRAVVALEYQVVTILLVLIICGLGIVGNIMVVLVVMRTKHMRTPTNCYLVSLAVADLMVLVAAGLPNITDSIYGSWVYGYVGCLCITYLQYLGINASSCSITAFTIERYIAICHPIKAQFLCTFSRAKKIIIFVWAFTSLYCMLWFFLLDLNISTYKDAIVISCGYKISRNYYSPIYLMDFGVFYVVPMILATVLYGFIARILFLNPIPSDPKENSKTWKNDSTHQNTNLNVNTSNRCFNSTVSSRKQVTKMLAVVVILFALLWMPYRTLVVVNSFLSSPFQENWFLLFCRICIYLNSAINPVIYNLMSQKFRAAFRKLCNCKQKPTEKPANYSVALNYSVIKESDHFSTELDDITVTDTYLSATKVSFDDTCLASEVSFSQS
Chain of Estrogen receptor (Homo sapiens) (P03372 whole entry, looked up): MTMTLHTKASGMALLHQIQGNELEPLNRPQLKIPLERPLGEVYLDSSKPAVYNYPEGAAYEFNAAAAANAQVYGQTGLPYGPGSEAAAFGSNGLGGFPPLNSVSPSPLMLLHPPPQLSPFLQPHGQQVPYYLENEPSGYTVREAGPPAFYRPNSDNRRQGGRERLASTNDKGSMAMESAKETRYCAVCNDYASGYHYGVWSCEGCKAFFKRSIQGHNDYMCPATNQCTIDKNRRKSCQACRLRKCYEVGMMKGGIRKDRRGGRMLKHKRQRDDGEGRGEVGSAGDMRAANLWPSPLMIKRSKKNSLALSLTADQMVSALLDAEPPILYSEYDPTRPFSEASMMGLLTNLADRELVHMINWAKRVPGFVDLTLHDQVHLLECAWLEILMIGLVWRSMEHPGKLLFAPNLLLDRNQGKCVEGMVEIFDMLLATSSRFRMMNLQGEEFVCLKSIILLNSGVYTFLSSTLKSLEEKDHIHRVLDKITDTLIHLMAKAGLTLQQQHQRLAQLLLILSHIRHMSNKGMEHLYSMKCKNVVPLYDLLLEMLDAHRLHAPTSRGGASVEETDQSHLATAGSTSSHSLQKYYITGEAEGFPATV

N#Cc1cscn1
inactive: [1] | [2] | [3] | [4] | [5] | [6] | [7] | [8] | [9] | [10] | [11] | [12] | [13] | [14] | [15] | [16] | [17]

CN(C)CCCCl
inactive: [1] | [18] | [2] | [4] | [6] | [7] | [8] | [9] | [10] | [11] | [12] | [14] | [15] | [19] | [16] | [17]

O=C=NCC1CCCC(CN=C=O)C1 (stereo unspecified)
inactive: [1] | [18] | [2] | [3] | [4] | [7] | [8] | [9] | [10] | [11] | [12] | [14] | [15] | [19] | [16] | [17]

CC1(C)Oc2ccc(C#N)cc2[C@@H](N2CCCC2=O)[C@@H]1O
inactive: [1] | [18] | [2] | [3] | [4] | [6] | [7] | [8] | [9] | [10] | [11] | [14] | [15] | [19] | [16] | [17]

O=C(O)[C@H](O)c1ccccc1
inactive: [1] | [18] | [2] | [3] | [4] | [6] | [8] | [9] | [10] | [11] | [13] | [14] | [15] | [16] | [17]

CCCC(=O)Nc1ccc(OCC(O)CNC(C)C)c(C(C)=O)c1 (stereo unspecified)
inactive: [1] | [18] | [2] | [3] | [4] | [6] | [7] | [8] | [9] | [10] | [11] | [14] | [15] | [19] | [16] | [17]

CC(C)c1ccc(C=O)cc1
inactive: [1] | [18] | [2] | [3] | [4] | [6] | [7] | [8] | [9] | [10] | [13] | [14] | [15] | [16] | [17]
